Measured values taken from PubChem BioAssay (NCI).
The panel holds about 83,000 compounds, 20% with a hit somewhere; the sample as a whole holds those more often.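 Cells were grown in 96-well plates and exposed to the test compound at a single concentration for 48 hours; results are reported as percent growth, with values below 10 considered active.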 A number with no mark means an inactive call. Calls of active or inactive are those of the source.

test system: EKVX NSCLC; experiment: NCI-60 one-dose screen, 48 h (100 = growth as untreated, 0 = no growth, -100 = all killed); details: 10 µM unless noted

Point of comparison: COc1cc(C2C=C(c3cccc(NC(C)=O)c3)Nc3ncnn32)cc(OC)c1OC (stereo not drawn), growth 37.2%. Against it:
- COc1ccc(/C(C)=C(\c2ccc(Cl)cc2)c2ccc(OCCN3CCCC3)cc2)cc1F — higher, 47%
- Nc1c(-c2nc3ccccc3c(=O)[nH]2)nnn1-c1ccc(Cl)cc1 — higher, 103%
- O=C(/C=C/C12c3ccccc3C(c3ccccc31)C1C(=O)NC(=O)C12)c1ccc(Cl)cc1 (stereo not drawn) — lower, 17.8%
- Clc1ccc(-c2cn(-c3ccccc3)c(-c3ccccc3)n2)cc1 — higher, 84.5%
- COc1cc(NC(=O)c2cc(O)c(CC=C(C)C)c(O)c2)cc2c1O[C@]1(C)CC[C@@H](O)C(C)(C)[C@H]1C2 — higher, 41%
- Clc1ccc(/C=C/c2nc(Nc3ccc(Cl)cc3)c3ccccc3n2)cc1 — higher, 90.5%
- O=[N+]([O-])c1ccc2[nH]cc(-c3c4ccsc4cc4[nH]c5ccc([N+](=O)[O-])cc5c34)c2c1 — lower, 29%
- CC1=NN(c2cccc(Cl)c2)C(=O)/C1=C\c1cn(CC(O)CN2CCCCC2)c2ccccc12 (stereo not drawn) — higher, 88%
- Clc1ccc(-c2nc(NCCc3ccccc3)nc3c(NCCc4ccccc4)cnn23)cc1 — higher, 79.5%
- O=C(C[C@@]1(O)C(=O)Nc2c(Cl)ccc(Cl)c21)c1ccc(C2CC2)cc1 — higher, 46.5%
- CCC(O)(C(c1ccccc1)c1ccccn1)C(c1ccccc1)c1ccccn1 (stereo not drawn) — higher, 97.7%

C=C1C(=O)O[C@H]2[C@H]1CC/C(COC(=O)/C=C\C(=O)NCc1ccc(Cn3c(=O)sn(CCCC)c3=O)cc1)=C\CC[C@@]1(C)O[C@@H]21 was tested, and the growth was -48% (active).
